# Screening data as filed in PubChem BioAssay.
# Rows were chosen to be rich in hits. Some 2% of all compounds tested hit in one or more screens of this group.
# GC-A act = GC-A (human) enzyme activation; 0.14% of 370,000 active; HEK293 GC-A cells, cGMP TR-FRET, EC30 ANP; 0% at EC30 ANP, 100% saturating ANP; activation, % at 10 µM; AID 1671463; P16066; in the data active means activation above about 40%
# NPR2 activator = GC-B (human) receptor activation; HEK293-GC-B cells, CNP EC30, cGMP TR-FRET; 0% at EC30 CNP, 100% saturating CNP; activation, % at 10 µM; 0.11% of 370,000 active; AID 1920062;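 active means activation at 10 µM reaching about 35% in either raw or pattern-adjusted values, limit read from the data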
# FAS TE block = inhibitors of human fatty acid synthase thioesterase domain; P49327; 0.67% of 360,000 active; recombinant FAS-TE, OMFH fluorogenic substrate, fluorescence endpoint; inhibition, % at 15 µM;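 active means compounds whose normalised, plate-corrected inhibition of enzyme fluorescence in the single-dose primary screen is 50% or more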;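 further: 0% = DMSO with enzyme and 100% = substrate without enzyme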
# ADAM10 inh = inhibits human ADAM10; O14672; recombinant ADAM10, EDANS/DABCYL FRET peptide cleavage, 3 h; inhibition, % at 7 µM; 0.62% of 370,000 active; AID 720582;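 active means inhibition above a per-campaign cutoff equal to the mean of compounds falling between control-based bounds plus 3 SD, cut at about 20% in these data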;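 further: 0% = DMSO wells while the 100% control is not disclosed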
# ADAM17 inh = inhibitors of human ADAM17. 0.83% of 370,000 active. recombinant ADAM17, EDANS/DABCYL FRET peptide cleavage. P78536. inhibition, % at 6.95 µM;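 active means inhibition above the mean of compounds lying between control limits plus 3 SD, set per campaign, cut at about 8.5% in these data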;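 further: 0% = DMSO-only wells as the low control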
# ADAM10 confirm = human ADAM10 inhibition, confirmation; shares compounds with ADAM10 inh; ADAM10 QFRET peptide cleavage, EDANS fluorescence; 1% of 2,100 active; inhibition, % at 6.95 µM;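 active means inhibition above about 20% chosen separately for each screening run, limit read from the data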;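 further: 0% = DMSO wells and 100% = marimastat wells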
# ADAM17 counter = ADAM17 inhibition, counter-screen for ADAM10 exosite hits | ADAM17 QFRET peptide cleavage, EDANS fluorescence | shares compounds with ADAM10 inh | 0.5% of 2,100 active | inhibition, % at 6.95 µM;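 active means mean triplicate inhibition above the solvent-only control wells' mean plus 3 SD, cut at about 12% in these data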;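 further: 0% = DMSO wells and 100% = marimastat wells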
# Starred values were filed as active, the others as inactive; · = not tested or not shown.
SMILES,GC-A act,NPR2 activator,FAS TE block,ADAM10 inh,ADAM17 inh,ADAM10 confirm,ADAM17 counter
Cc1ccccc1S(=O)(=O)N1C(c2ccc(Cl)c(Cl)c2)CC=C(C(=O)O)C1c1cccc(Br)c1 (centres undefined),-3.1,0.4,·,20.1*,1.4,2.0,-0.5
COc1cccc(NC(=O)[C@@H](NC(=O)N2CCn3c2nc2ccccc23)C(C)C)c1,-16.1,-17.1,13.6,20.6*,-1.4,2.2,-0.2
CC(=O)c1ccc(NC(=O)COC(=O)C2CCN(S(=O)(=O)c3cccs3)CC2)cc1,-1.7,1.4,-5.5,84.7*,-0.9,-0.2,0.2
CCOC(=O)[C@@]12CCCC3=C1N(CCC3)C(=O)[C@H]2CC(=O)NCCc1ccccc1OC,-2.3,-1.8,·,-11.8,-3.2,·,·
CCN(C(=O)[C@@H](C)[C@@H](O)c1ccc(C(C)=O)cc1)c1ccccc1,-0.1,3.4,·,-10.7,-4.0,·,·
CCN(C[C@H]1N[C@@](Cc2ccccc2)(C(=O)OC)[C@H]2C(=O)N(Cc3ccccc3)C(=O)[C@@H]12)C(=O)Nc1ccc(F)cc1,-8.7,-12.1,25.4,17.8,5.5,·,·
CC(=O)c1ccc(OCC(=O)N2CCN(S(=O)(=O)c3ccc(C)cc3C)CC2)cc1,-1.2,-8.2,1.8,83.8*,0.2,-1.4,0.1
CCOc1cc(CCNC(=O)c2cc(-c3ccccc3)c(N3CCOCC3)s2)ccc1OC,4.7,-3.1,·,-17.2,-8.7,·,·
COC(=O)[C@]12C[C@H](CC(=O)NCCC(C)C)C(=O)N(Cc3ccc(Cl)cc3Cl)C1=C[C@H](C(C)(C)C)O[C@@H]2C,-11.4,-10.7,·,5.9,0.8,·,·
C#CCOCCOCCOCCNc1nc(N2CCN(C(=O)CCCCCCCCCCNC(=O)[C@@H](CCSC)n3cc(CCO)nn3)CC2)nc(N2CCN(C(=O)CCCCCCCCCCNC(=O)[C@@H]([C@H](C)O)n3cc(C)nn3)CC2)n1,0.4,-0.8,-10.9,20.1*,4.6,1.7,0.3
CCN(CC)C(=O)CC[C@@H]1CC[C@]2(CCCN(C(=O)C(C)(C)C)C2)O1,1.2,1.8,·,1.8,-1.5,·,·
O=C1CN(C(=O)c2ccc(Cl)c([N+](=O)[O-])c2)c2ccccc2N1,-29.9,-9.2,0.8,4.0,-4.5,·,·
CC1Cc2ccccc2N1C(=O)c1ccc(N2CCCC2)c([N+](=O)[O-])c1 (centres undefined),-1.7,-2.2,33.9,24.1*,5.2,1.4,0.3
O=C(NCCN1CCC(Cc2ccccc2)CC1)C1CCCN(S(=O)(=O)c2cccs2)C1 (centres undefined),-4.1,-1.2,·,-3.5,-1.5,·,·
Cc1ccc(Nc2c([N+](=O)[O-])cc(C(=O)N3CC(=O)Nc4ccccc43)cc2[N+](=O)[O-])c(C)c1,-10.1,-9.7,16.3,20.4*,3.0,6.7,1.8
CC(=O)OCCCN1CCC2(CCC(c3ccccc3)CC2)C1=O (centres undefined),-2.6,7.0,·,-1.0,1.5,·,·
C[C@@]12C(=O)N(CCc3c[nH]c4ccccc34)CC(=O)N1[C@H]1c3ccccc3OC[C@@H]1[C@@H]2c1ccccc1,-12.5,-9.8,35.6,22.1*,8.5,4.8,2.2
COc1ccc(N2CCN(C(=O)C3Cc4ccccc4CN3C(=O)c3ccccc3)CC2)cc1 (centres undefined),-0.1,-4.3,10.5,-1.4,1.1,·,·
Cc1cccc([C@@H]2[C@@H]3C(=O)N(Cc4ccccc4)C(=O)[C@@H]3[C@]3(Cc4ccccc4)C(=O)N(c4ccccc4)C(=O)N23)c1,-12.7,-16.5,91.9*,22.4*,4.3,2.0,1.9
CSc1ccc(CSCC(=O)N2CCN(S(=O)(=O)c3ccc(C)cc3C)CC2)cc1,0.2,-7.6,27.1,24.0*,5.4,3.1,1.9
CCn1c(=O)n(CC(=O)N2CCN(c3ccc(F)cc3)CC2)c(=O)c2ccccc21,0.5,1.6,·,-1.2,-0.3,·,·
CCCCNC(=S)N/N=C/c1cc(C)ccc1C,0.2,0.1,18.8,19.8*,5.9,1.1,0.8
O=C(NCc1ccccc1)[C@@H]1CCCN1C(=O)[C@H]1CCCN1C(=O)c1c(F)cccc1F,-1.2,1.7,·,-1.1,-2.0,·,·
C[C@@H]1CCCCO[C@H](CN(C)C(=O)Nc2ccc(F)cc2)[C@@H](C)CN([C@H](C)CO)C(=O)c2cc(NC(=O)c3ccccc3)ccc2O1,-8.6,-1.6,2.9,22.8*,3.2,2.6,-0.3
